The values that follow come from publication PMC4336329 (PLoS ONE, 2015).

The campaign covered roughly 310,000 compounds. About 14,000 (4.5%) showed an effect of 50% or more. Effects have a minus sign here. The list comes from a sample in which strong results are over-represented; it also holds similar structures and randomly drawn compounds.
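Note: peak tail current of the secondary pulse compared with the same well before compound.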

Chain of human ether-à-go-go-related gene (hERG) potassium channel (Q12809 whole entry, looked up): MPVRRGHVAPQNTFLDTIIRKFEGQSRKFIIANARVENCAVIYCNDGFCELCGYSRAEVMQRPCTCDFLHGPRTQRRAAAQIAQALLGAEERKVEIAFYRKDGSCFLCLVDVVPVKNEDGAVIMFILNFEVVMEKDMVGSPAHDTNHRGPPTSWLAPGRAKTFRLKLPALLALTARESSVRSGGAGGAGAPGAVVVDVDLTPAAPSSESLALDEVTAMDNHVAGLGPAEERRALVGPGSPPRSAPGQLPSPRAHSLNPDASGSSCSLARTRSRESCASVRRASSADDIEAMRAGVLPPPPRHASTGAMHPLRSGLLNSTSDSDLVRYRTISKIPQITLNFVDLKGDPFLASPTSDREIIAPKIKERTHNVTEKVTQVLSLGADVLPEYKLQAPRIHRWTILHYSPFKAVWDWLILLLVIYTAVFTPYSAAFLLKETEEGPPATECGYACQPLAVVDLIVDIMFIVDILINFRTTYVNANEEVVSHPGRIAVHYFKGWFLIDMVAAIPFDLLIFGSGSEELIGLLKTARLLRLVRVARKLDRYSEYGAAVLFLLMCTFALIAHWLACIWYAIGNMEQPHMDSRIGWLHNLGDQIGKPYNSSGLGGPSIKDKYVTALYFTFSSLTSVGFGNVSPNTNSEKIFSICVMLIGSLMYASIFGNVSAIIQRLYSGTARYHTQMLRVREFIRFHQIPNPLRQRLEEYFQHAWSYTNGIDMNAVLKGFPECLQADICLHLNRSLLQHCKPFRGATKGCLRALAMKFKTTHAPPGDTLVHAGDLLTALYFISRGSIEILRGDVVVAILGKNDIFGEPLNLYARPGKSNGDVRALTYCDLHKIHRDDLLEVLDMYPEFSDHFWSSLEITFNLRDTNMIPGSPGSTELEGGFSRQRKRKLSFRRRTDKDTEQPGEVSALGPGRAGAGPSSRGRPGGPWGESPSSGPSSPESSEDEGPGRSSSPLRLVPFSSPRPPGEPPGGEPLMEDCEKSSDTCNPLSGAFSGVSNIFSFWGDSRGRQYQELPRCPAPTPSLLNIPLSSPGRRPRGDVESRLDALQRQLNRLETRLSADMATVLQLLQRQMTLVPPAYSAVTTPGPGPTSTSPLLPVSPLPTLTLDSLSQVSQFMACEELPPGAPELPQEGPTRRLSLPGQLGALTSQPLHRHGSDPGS

This experiment concerns the target human ether-à-go-go-related gene (hERG) potassium channel (human, UniProt Q12809). In words: primary screen, population patch clamp on CHO cells stably expressing hERG; higher = less effect of the substance.
With `COCCN(C(=S)Nc1cc(C)cc(C)c1)C(C)c1cccnc1` (centres unmarked), the “hERG current change (%, negative = inhibition) at 10uM” value is -58.4%.
On to `Cc1cc(NS(=O)(=O)c2ccc(NC(=O)c3ccc(Cl)cc3Cl)cc2)no1`, for which the “hERG current change (%, negative = inhibition) at 10uM” value is 24.4%.
Consider `Cn1nc(-c2ccc(N3CCOCC3)c(NS(=O)(=O)c3ccc(Cl)cc3)c2)c2ccccc2c1=O`, for which the “hERG current change (%, negative = inhibition) at 10uM” value was found to be -9.74%.
As for `COCCn1c(C)cc(C(=O)CSc2nnnn2C2CCCC2)c1C`, the “hERG current change (%, negative = inhibition) at 10uM” value is given as -69%.
With `CCCCNc1ncnc2sc3c(c12)CCN(CCC)C3`, the “hERG current change (%, negative = inhibition) at 10uM” value is -76%.
For the molecule `COCCNC(=S)N1CCC(C(=O)c2ccc3c(c2)OCCO3)CC1`, the “hERG current change (%, negative = inhibition) at 10uM” value was found to be 32.7%.
For the molecule `O=C(Nc1ccc(O)c(-c2nc3ccccc3s2)c1)c1cccs1`, the “hERG current change (%, negative = inhibition) at 10uM” value is on record as -9.79%.
As for `Oc1ccc(C=NCCc2ccccc2)cc1`, the “hERG current change (%, negative = inhibition) at 10uM” value is recorded as 10.2%.
Regarding `Cc1ccc(-c2c[n+](CC(=O)c3ccc(Br)cc3)c3n2CCCCC3)cc1.[Br-]`, the “hERG current change (%, negative = inhibition) at 10uM” value is -61.4%.
Turning to `O=C(CN1CCOCC1)Nc1ccccc1-c1ccccc1`, the “hERG current change (%, negative = inhibition) at 10uM” value is 4.15%.
On to `O=C(c1cc([N+](=O)[O-])ccc1N1CCOCC1)N1CCN(S(=O)(=O)c2cc(Cl)ccc2Cl)CC1`, for which the “hERG current change (%, negative = inhibition) at 10uM” value stood at -32.3%.
In the case of `CCC(=O)Nc1ccc(N/C(N)=N/c2nc(C)cc(C)n2)cc1`, the “hERG current change (%, negative = inhibition) at 10uM” value stood at -4.25%.
Then `CN(C)S(=O)(=O)c1cc(C(=O)Nc2ccccc2C(=O)NC2CC2)ccc1Cl`, with -62.2%; and `CCOC(=O)C1=C(COc2ccccc2)NC(=O)NC1c1ccc2ccccc2c1` (centres unmarked), with -12.3%.
In the case of `Cc1ccc(-c2ccc(=O)n(CCC(=O)NCCN3CCCCC3C)n2)cc1` (centres unmarked), the “hERG current change (%, negative = inhibition) at 10uM” value is -58.7%.
As to `CCn1c(COc2ccccc2C)nnc1SCC(=O)O`, the “hERG current change (%, negative = inhibition) at 10uM” value is 16.3%.
As for `CN(C)S(=O)(=O)c1ccc(N2CCCC2)c(C(=O)Nc2ccc(N3CCOCC3)cc2)c1`, the “hERG current change (%, negative = inhibition) at 10uM” value was -7.91%.
On to `CCN(CC)CCn1c2c(c(SCC(=O)Nc3nc(C)cs3)nc1=O)CCC2`, for which the “hERG current change (%, negative = inhibition) at 10uM” value was -48.7%.
Regarding `Cc1cc(NN)nc(NS(=O)(=O)c2ccccc2)n1`, the “hERG current change (%, negative = inhibition) at 10uM” value is 25.7%.
With `COc1cc(CN2CCCC(C(=O)N3CCc4ccccc4C3)C2)cc(OC)c1OC` (centres unmarked), the “hERG current change (%, negative = inhibition) at 10uM” value is on record as -62%.
For the molecule `CC(C(=O)N(C)C1CCCCC1)N1CCC(C(N)=O)CC1` (centres unmarked), the “hERG current change (%, negative = inhibition) at 10uM” value amounted to 25%.
Then `Cc1ccc(S(=O)(=O)Nc2ccc(C(=O)NCc3ccccn3)cc2)cc1`, with -7.17%; and `c1ccc2oc(-c3[nH]ncc3CN(Cc3ccncc3)CC3CCCO3)cc2c1` (centres unmarked), with -22.6%; and `COc1cccc2c1c(NC(=O)Nc1ccc(F)cc1F)nn2C`, with 15.3%.
Consider `Cc1ccc(CSCc2ccc(C(=O)O)o2)cc1`, for which the “hERG current change (%, negative = inhibition) at 10uM” value is given as 21.8%.
On to `OCCC1CN(Cc2ccccc2-c2ccco2)CCN1C1CCCC1` (centres unmarked), for which the “hERG current change (%, negative = inhibition) at 10uM” value is recorded as -63.8%.
`Nc1c(Cl)cc(-c2cn(CCC(=O)O)c(-c3ccc(Cl)nc3)n2)cc1Cl`: the “hERG current change (%, negative = inhibition) at 10uM” value was determined as 20.4%.
Regarding `Cc1cc(C)cc(C(=O)N2CCN(Cc3ccc4c(c3)OCO4)CC2)c1`, the “hERG current change (%, negative = inhibition) at 10uM” value is -20.1%.
For `Cc1cccc(C)c1-n1nnnc1C(C)(C)N1CCN(N=O)CC1` the value was 14.7%; for `O=[N+]([O-])c1ccc(C[n+]2cccc3ccccc32)cc1.[Cl-]`, -3.07%; for `Cl.N[C@@H](CO)c1nnc([C@H](CC(=O)O)NC(=O)C2CCNCC2)o1`, 16.7%.
Turning to `CCOC(=O)N1CCN(c2nnc(-c3ccccc3)c3ccccc23)CC1`, the “hERG current change (%, negative = inhibition) at 10uM” value is listed as -22%.
For `CCOC(=O)c1ccc(S(=O)(=O)N2CCN(C(=O)c3cc(=O)c4ccccc4o3)CC2)cc1` the value was -38.2%; for `O=C(CSCc1ccc(Cl)cc1)Nc1nccs1`, 6.08%.
Regarding `CC(=O)c1cccc(NC(=O)CCS(=O)(=O)c2cc3c(cc2C)NC(=O)CO3)c1`, the “hERG current change (%, negative = inhibition) at 10uM” value was 1.62%.
In the case of `CCC(C)(C)NC(=O)c1ccc2c(c1)S(=O)(=O)c1ccccc1C2=O`, the “hERG current change (%, negative = inhibition) at 10uM” value is recorded as -16.8%.
On to `CCN(CC)CCCNC(=O)Cn1nc(-c2ccccc2)ccc1=O`, for which the “hERG current change (%, negative = inhibition) at 10uM” value was -24.4%.
As to `CN1CCN(C(=S)c2ccc(-c3cc(Cl)ccc3Cl)o2)CC1`, the “hERG current change (%, negative = inhibition) at 10uM” value came out at -20.7%.
As to `CCOc1cccc(CN(C)CC2CCCN(CCc3ccc(Cl)cc3)C2)c1O` (centres unmarked), the “hERG current change (%, negative = inhibition) at 10uM” value is reported as -69.7%.
As for `CC(C)OCCCNC(=O)COc1ccc2oc3c(c2c1)CCCC3`, the “hERG current change (%, negative = inhibition) at 10uM” value came to -4.97%.
For `O=C(O)C(=O)O.c1ccc(CCNC2CCCCCC2)cc1` the value was -4.67%; for `CC1(C)CC(=O)C=C(N2CCOCC2)C1`, 15.6%; for `Cc1onc(-c2ccccc2)c1C(=O)c1ccccc1`, 3.87%.
Regarding `Cc1[nH]oc(=O)c1N=Nc1ccc2[nH]c(=O)[nH]c2c1`, the “hERG current change (%, negative = inhibition) at 10uM” value was 7.93%.
